CD40 NFkB inh = inhibitors of CD40-induced NF-kB signaling, primary screen, BL2 cells, luciferase reporter, single point; 83,000 compounds, 0.94% hits; inhibition, % at 10 µM; AID 1053188, 2014; CD40L-induced, 4 h;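 active = mean inhibition of at least 50% with a set share of replicates also reaching that level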;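 note: 0% = neutral control wells and 100% = IKK inhibitor VII at 50 µM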
Starred values were filed as active, the others as inactive; + = active, no number; [ ] = another dose, or the depositor's remark. Only a selection was taken, and hits are over-represented in it overall.

SMILES	CD40 NFkB inh
Cn1cc(/C=N/Nc2ccccc2)c2ccccc21	-3
O=C(Nc1ccc2c(c1)[C@H]1C[C@@H](CC(=O)N3CCCCC3)O[C@@H](CO)[C@H]1O2)NC1CCCCC1	-21[25 µM]
COc1cccc(S(=O)(=O)N(C)C[C@H]2OCc3ccccc3-c3c(n(C)c4ccccc34)C(=O)N([C@H](C)CO)C[C@@H]2C)c1	57*[25 µM]
CC(NC(=O)COc1ccc(S(=O)(=O)N2CCCC2)cc1)c1ccccc1 (stereo not given)	14
CC(C)NC(=O)N1C[C@@H]2[C@H](c3ccccc31)[C@H](CO)N2C(=O)Nc1ccccc1	-2[25 µM]
CC(C)Oc1ccc(CCN=C(N)N=C(N)N)cc1Cl	6
O=C(COc1cccc2ccccc12)N1CCN(c2ccccn2)CC1	-48
CCn1c2ccccc2nc2cc3c(cc21)c(Cl)c(=O)c1ccccc13	90*
COC(=O)c1c(NC(=O)Cc2cccs2)sc(C)c1C	3
CC(=O)Nc1ccc2c(c1)Cc1ccc(Cl)cc1-2	-51
O=C(NC1CCCC1)C(NS(=O)(=O)c1cccc2nsnc12)c1ccccc1 (stereo not given)	3
C[C@H](CO)N1C[C@H](C)[C@H](CN(C)Cc2ccncc2)OCc2ccccc2-c2c(n(C)c3ccccc23)C1=O	2
CC(=O)Nc1nc2nc(-c3ccccc3)cc(-c3ccccc3)n2n1	30*
c1ccc(CN=C2NN=C(c3cc4ccccc4o3)CS2)cc1	-12
CC1CCN(C(=O)c2ccc(-c3ccccc3Cl)o2)CC1	-8
N#C[C@H]1N[C@@H](CO)[C@@H]1c1ccc(C#Cc2ccccc2F)cc1	+[25 µM]
COc1ccccc1-c1ccccc1[C@@H]1[C@H](C#N)N(C(=O)C2CC2)[C@H]1CO	-3[25 µM]
c1ccc(-c2noc(-c3ccno3)n2)nc1	-25
C[C@@H]1CN([C@H](C)CO)C(=O)c2cc(NC(=O)Nc3cccc4ccccc34)ccc2O[C@@H](C)CCCCO[C@@H]1CN(C)Cc1ccc(C(F)(F)F)cc1	32[25 µM]
Nc1c(C(=O)N2CCOCC2)sc2nc3c(cc12)CCCC3	69*
O=C(Nc1ccc(F)cc1)N1C[C@@H]2[C@H](c3ccccc31)[C@@H](CO)N2Cc1ccccc1	3
CO[C@H](CN(C)Cc1cc(F)ccc1F)[C@H](C)CN(C(=O)Nc1ccc(C(F)(F)F)cc1)[C@H](C)CO	53*[25 µM]
CCCC(=O)Nc1nc2ccc(OC)cc2s1	-59
Cc1ccc(CN2C(=O)S/C(=C\c3ccccc3OCC(=O)O)C2=O)cc1	7
CC(C)NC(=O)N1Cc2cc(C(=O)NC3Cc4ccccc4C3)nc(-c3cccc(-c4cccnc4)c3)c2[C@@H]1CCO	57*[25 µM]
SMILES	CD40 NFkB inh
CCC(=O)N1CCCCN2[C@@H](CO)[C@H](c3ccc(-c4cccc(C(=O)N(C)C)c4)cc3)[C@@H]2C1	13[25 µM]
CC(=O)c1cnc(-c2ccccc2Cl)s1	1
COc1ccc(C(=O)O/N=C2\C(=O)N(C)c3ccccc32)cc1	60*
O=C1S/C(=C\c2ccc(N3CCOCC3)o2)C(=O)N1Cc1ccc(F)cc1	82*
O=C1Nc2ccccc2C12OC1CCCCC1O2 (stereo not given)	6
CN(Cc1cn(-c2ccccc2)nc1-c1cc2ccccc2o1)C(=O)CCC(=O)O	-25
C#C[C@]1(O)CC[C@H]2[C@@H]3CCc4cc(OC5CCCC5)ccc4[C@H]3CC[C@@]21C	52*
O=C1NC2c3c(Cl)sc(Cl)c3C(=O)C2O1 (stereo not given)	56*
CC1(C)Cc2ccccc2-c2n[nH]c(=S)n21	10
COc1ccc(C(=O)Nc2ccc(N3CCOCC3)cc2)cc1S(=O)(=O)N1CCCC1	-9
COc1ccc(S(=O)(=O)N(C)C[C@@H]2OCCCC[C@H](C)Oc3ccc(NC(=O)Nc4ccc(C(F)(F)F)cc4)cc3C(=O)N([C@@H](C)CO)C[C@@H]2C)cc1	-6
NC(=S)NN=Cc1c[nH]c2nccnc12	67*
CN1CCN(S(=O)(=O)c2ccc(-c3noc(C4CCN(S(C)(=O)=O)CC4)n3)cc2)CC1	6
CC1CN(Cc2ccccc2)C(=O)N(c2ccccc2)C1=O (stereo not given)	-3
CCCC#Cc1ccc([C@H]2[C@H](C#N)N(C(=O)C3CC3)[C@H]2CO)cc1	5
CCCNC(=O)C1(C)CCN(C(=O)c2ccc3ccccc3c2)C1 (stereo not given)	-1
Cc1nc2cc(Nc3nnc(-c4ccccc4)c4ccccc34)ccc2n1C	-83
COc1ccc(C#Cc2ccc([C@@H]3[C@H]4CN(C(=O)Nc5cccc(F)c5)CCCCN4[C@H]3CO)cc2)cc1	5[25 µM]
COc1ccc(S(=O)(=O)N(C)C[C@H]2OCCCC[C@H](C)Oc3ccc(NC(=O)Nc4ccc(F)cc4)cc3C(=O)N([C@H](C)CO)C[C@@H]2C)cc1	4
CC(=O)Nc1c(C)ccc([N+](=O)[O-])c1C	3
CO[C@@H](CN(C)Cc1ccc2c(c1)OCO2)[C@@H](C)CN(C(=O)Nc1ccc(F)cc1)[C@H](C)CO	-1[25 µM]
C[C@@H]1CCCCO[C@@H](CN(C)CC2CCCCC2)[C@H](C)CN([C@@H](C)CO)C(=O)c2cc(NC(=O)Nc3ccc(C(F)(F)F)cc3)ccc2O1	18
C[C@H]1CN([C@@H](C)CO)C(=O)c2ccccc2-c2ccccc2CO[C@@H]1CN(C)S(=O)(=O)c1ccc(Cl)cc1	-9
c1ccc(-c2nc3ccccc3s2)nc1	-84
O=C(CN1C(=O)c2ccccc2S1(=O)=O)c1ccc2c(c1)OCCO2	95*
SMILES	CD40 NFkB inh
COc1ccc(C(CNC(=O)Cc2ccc3ccccc3c2)N(C)C)cc1 (stereo not given)	0
CC(C)NC(=O)N1[C@H](CN(C)C(=O)c2ccncc2)[C@@H](c2ccccc2)[C@@H]1CO	-5
COC(=O)c1ccc2nc(NC(=O)C(C)(C)C)sc2c1	79*
c1ccc(N2CCN(c3nc(NCc4ccco4)c4ccccc4n3)CC2)cc1	29
Cn1cnc([N+](=O)[O-])c1S(=O)(=O)Oc1cccc2ccccc12	101*
COc1ccc(OC)c(NC(=O)CN(Cc2ccc(F)cc2)C2CCCCC2)c1	20
CCOC(=O)Cn1cnc2c(sc3nc(C)cc(C)c32)c1=O	-75
Cc1nc(NCc2ccco2)c2c(C)c(C)sc2n1	49*
COc1ccccc1C(=O)NCCC(=O)NCc1cccnc1	5
O=C(COC(=O)CCCc1nc2ccccc2s1)NC(=O)NCc1ccco1	1
Cn1c(SCC(=O)NCc2cccs2)nnc1-c1ccco1	9
N#Cc1cccc(-c2ccc(C3[C@@H]4CN(C(=O)C5CCOCC5)C[C@H]3N4)cc2)c1 (stereo not given in full)	0[25 µM]
O=CNc1cc(-c2ccccc2)cn2c(-c3ccc(F)c(Cl)c3)cnc12	-23
NS(=O)(=O)c1ccc(Cl)c(S(N)(=O)=O)c1	10
CN1CCN(Cc2nc3c(c(=O)n(C)c(=O)n3C)n2CCCc2ccccc2)CC1	3
Cc1ccc2c(c1)c1c(n2CC(O)Cn2c(C)nc3ccccc32)C(=O)CCC1 (stereo not given)	1
O=C(Nc1ccc2c(c1)OCCO2)c1ccc2ccccc2n1	-42
O=C(C[C@@H]1C=C[C@H](NC(=O)Cc2cccnc2)[C@@H](CO)O1)NCc1ccc2c(c1)OCO2	4[25 µM]
CCN(CC)Cc1cc(C(C)(C)C)cc(N2CCOCC2)c1O	2
Cc1cccc(S(=O)(=O)N(C)C[C@@H]2OCc3ccccc3-c3c(n(C)c4ccccc34)C(=O)N([C@H](C)CO)C[C@@H]2C)c1	15
Cc1cc(C)c(C)c(S(=O)(=O)N2CCC(C(=O)NNC(=O)c3ccccc3O)CC2)c1C	3
O=C(COC(=O)c1cc(=O)[nH]c2ccccc12)Nc1ccc(F)cc1F	-4
COC(=O)c1c(S(N)(=O)=O)c2ccccc2n1C	5
C[C@@H]1CN([C@@H](C)CO)C(=O)c2c(c3ccccc3n2C)-c2ccccc2CO[C@H]1CN(C)C(=O)Nc1cccc(C(F)(F)F)c1	70*[25 µM]
CC(C)CC#Cc1ccc([C@H]2[C@H]3CN(C(=O)Nc4cc(F)ccc4F)CC(=O)N3[C@H]2CO)cc1	7[25 µM]
SMILES	CD40 NFkB inh
Cc1c(C(=O)NCCc2ccc3c(c2)OCCO3)oc2ccccc12	-6
C[C@@H]1CCCCO[C@@H](CN(C)Cc2ccc(Cl)c(Cl)c2)[C@@H](C)CN([C@@H](C)CO)C(=O)c2cc(NS(=O)(=O)c3cccs3)ccc2O1	35[25 µM]
C[C@@H]1CN([C@H](C)CO)C(=O)c2ccccc2-c2ccccc2CO[C@@H]1CN(C)C(=O)c1ccc(F)cc1	-12[25 µM]
O=C(CN1CCN(S(=O)(=O)c2ccccc2)CC1)NCc1ccccc1	6
CC(Oc1cccnc1[N+](=O)[O-])C(=O)Nc1ccc(F)cc1 (stereo not given)	7
N#C[C@H]1N[C@H](CO)[C@H]1c1ccc(C#CC2CCCC2)cc1	62*
c1ccc(Oc2cccc(OCCCCSc3ncccn3)c2)cc1	-7
CCC(=O)N1[C@H](C#N)[C@@H](c2ccccc2-c2ccccc2)[C@@H]1CO	-11[25 µM]
O=C(CCc1ccccc1)NC(c1cccs1)c1cc(Cl)c2cccnc2c1O (stereo not given)	-2
